This is a sample that favours compounds with a hit; in the whole collection about 9.2% have one here.
HTT cytoprotect: qHTS Multiplex Assay to Identify Dual Action Probes in a Cell Model of Huntington: Cytoprotection (ATP). 230,000 compounds, 0.14% hits. Potency, µM (top dose mostly 56.4 µM), actives largely listed as activators. AID 1471, 2008. PC12 HTT-Q103 induced, cytoprotection, ATP luminescence, 40 h; active = well fitted curve in the direction sought with a large enough effect; inconclusive = small, poorly fitted or top-dose-only effect, or another doubt; inactive = no such curve, though single readings can be large; an effect the other way counts as inactive or inconclusive; also: nearly all actives have a fitted effect of over 45% in size
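ATP quantification (ATPlite) reports survival of PC12 cells in which tebufenozide, 100 nM final, switches on Htt exon 1 with 103 glutamines linked to GFP; compounds are titrated.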
HPGD block: qHTS Assay for Inhibitors of HPGD (15-Hydroxyprostaglandin Dehydrogenase); Potency, µM, usual class: inhibitors; AID 894, 2007; 150,000 compounds, 4.3% hits; purified HPGD, NADH fluorescence kinetic, PGE2 substrate
Target sequence (P15428 whole entry, looked up): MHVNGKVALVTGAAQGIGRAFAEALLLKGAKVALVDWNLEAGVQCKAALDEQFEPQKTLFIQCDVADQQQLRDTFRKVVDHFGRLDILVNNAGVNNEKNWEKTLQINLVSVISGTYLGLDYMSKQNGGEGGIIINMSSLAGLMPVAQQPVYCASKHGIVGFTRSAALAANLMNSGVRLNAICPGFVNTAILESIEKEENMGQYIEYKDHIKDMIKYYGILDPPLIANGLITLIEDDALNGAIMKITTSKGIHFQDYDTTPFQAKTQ
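20 nM HPGD preincubated 15 min at room temperature with compound in 50 mM Tris-HCl pH 8, 0.01% Tween 20. Started with 1 mM NAD+ and 30 uM prostaglandin E2; NADH fluorescence (360/450 nm) read 5 times over 30-s intervals, last minus first.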
KDM4E inh: qHTS Assay for Inhibitors of Human Jumonji Domain Containing 2E (JMJD2E). Lysine-specific demethylase 4E (Homo sapiens), B2RXH2. JMJD2E catalytic domain, FDH-coupled NADH fluorescence (FDH is formaldehyde dehydrogenase). Potency, µM (titrated, usually from 57.1 µM), usual class: inhibitors. 230,000 compounds, 1.6% hits. AID 2147, 2009; also: nearly all actives have a fitted effect of over 50% in size
ALDH1A1 inh: qHTS Assay for Inhibitors of Aldehyde Dehydrogenase 1 (ALDH1A1). Aldehyde dehydrogenase 1A1 (Homo sapiens), P00352. Potency, µM (doses to about 75.3 µM), actives largely listed as inhibitors. 220,000 compounds, 7.3% hits. Purified ALDH1A1, NADH fluorescence, propionaldehyde substrate
Target sequence (P00352 whole entry, looked up): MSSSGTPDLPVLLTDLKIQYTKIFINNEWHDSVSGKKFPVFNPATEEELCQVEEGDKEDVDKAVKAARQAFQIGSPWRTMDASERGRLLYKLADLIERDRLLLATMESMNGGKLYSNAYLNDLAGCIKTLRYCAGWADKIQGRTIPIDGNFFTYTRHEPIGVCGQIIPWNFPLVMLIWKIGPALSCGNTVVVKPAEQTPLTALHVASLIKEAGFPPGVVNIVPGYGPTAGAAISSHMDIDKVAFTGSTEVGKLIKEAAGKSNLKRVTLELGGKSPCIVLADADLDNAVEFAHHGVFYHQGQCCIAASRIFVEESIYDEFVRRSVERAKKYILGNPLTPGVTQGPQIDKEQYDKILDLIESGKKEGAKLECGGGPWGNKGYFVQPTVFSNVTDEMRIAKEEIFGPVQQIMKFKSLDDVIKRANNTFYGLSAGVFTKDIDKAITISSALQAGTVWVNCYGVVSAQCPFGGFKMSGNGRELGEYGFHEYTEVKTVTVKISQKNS
Lamin A splicing: qHTS Assay for Modulators of Lamin A Splicing. HeLa LMNA splicing GFP/RFP minigene ratio, 48 h. Potency, µM (highest dose often 46.1 µM), hits mostly inhibitors. 200,000 compounds, 0.01% hits. AID 1487, 2009; active = well fitted inhibition curve with a large enough effect in the signal ratio, with a control signal flat, not every such curve was filed as active; inconclusive = small, poorly fitted or top-dose-only effect, or effect the other way, or a change in a side signal; the % refers to the signal ratio
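Read-out is the ratio of GFP to DsRed2 object intensity, acquired by 488 nm laser-scanning cytometry on HeLa lamin A-EGFP minigene reporter cells. Compound incubation 48 hrs at 37 °C in Opti-MEM with 2% FBS; DMSO 0.5% final.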
HttQ103 aggreg: qHTS Multiplex Assay to Identify Dual Action Probes in a Cell Model of Huntington: Aggregate Formation (GFP) | Potency, µM (doses to about 46.1 µM), actives largely listed as inhibitors | 220,000 compounds, 1.1% hits | PC12 HttQ103-GFP aggregates, Acumen cytometry, 40 h; active = well fitted curve in the direction sought with a large enough effect; inconclusive = small, poorly fitted or top-dose-only effect, or another doubt; inactive = no such curve, though single readings can be large; an effect the other way counts as inactive or inconclusive; also: nearly all actives have a fitted effect of over 60% in size
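Inducible Q103 Huntingtin exon 1–GFP PC12 line, 1500 cells/well in phenol red free DMEM with 5% equine and 5% calf serum. Tebufenozide 100 nM induced expression; compounds titrated; aggregates quantified by cytometry.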
Each line names hits and unclear results; the compound was inactive in the other large screens. Unless noted, calls follow the shape of the dose curve; as a rule, active = well fitted inhibition curve with a large enough effect (not every such curve was filed as active); inconclusive = small, poorly fitted or top-dose-only effect, or another doubt; inactive = no such curve, though single readings can be large or run the other way.

COc1cc2ncc(-c3ccccc3)nc2cc1OC	ALDH1A1 inh inconclusive (no result: HPGD block, KDM4E inh, Lamin A splicing, HttQ103 aggreg)
COCC(=O)O	HTT cytoprotect inconclusive (no result: KDM4E inh, Lamin A splicing, HttQ103 aggreg)
Cc1nc(SCC(O)CCl)c([N+](=O)[O-])[nH]1 (stereo not given)	ALDH1A1 inh 14.1µM
CCOC(=O)c1c(C(=O)OCC)c(C)n(N2C(=O)CSC2=S)c1C	HttQ103 aggreg 0.891µM
Cc1cc2oc(=O)cc(CN3CCC(C)CC3)c2cc1Cl	ALDH1A1 inh 20µM
CC(C)CC(=O)Nc1ncc([N+](=O)[O-])s1	none (no result: HPGD block, ALDH1A1 inh, Lamin A splicing)
Cc1cc(/C=C/C(=O)O)c(C)n1-c1ccc(Cl)cc1	none (no result: HPGD block)
[O-]/C(=C(\C(=S)Nc1cccc2ccccc12)[n+]1ccccc1)c1ccc2c(c1)OCCO2	HPGD block inconclusive, KDM4E inh inconclusive, ALDH1A1 inh 10µM
O=C(CSc1nnnn1-c1ccccc1)CC(=O)Nc1ccc(Cl)cc1	ALDH1A1 inh 2.2µM, Lamin A splicing inconclusive
Cn1cc(Br)c(-c2cccc(NC(=O)CC(C)(C)CC(=O)O)c2)n1	ALDH1A1 inh inconclusive (no result: HPGD block, Lamin A splicing)
CCCC(=O)Nc1nnc(SCC(=O)N2CCN(c3ccccc3)CC2)s1	none (no result: HPGD block, ALDH1A1 inh, Lamin A splicing)
N#Cc1ccc(OC(=O)c2ccc(N=C(N)N)cc2)cc1	none (no result: KDM4E inh, Lamin A splicing, HttQ103 aggreg)
CC(C)(C)C(=O)Nc1cc(C(F)(F)F)ccc1N1CCOCC1	none
CCOC(=O)c1c(-c2ccc(C)s2)csc1N	ALDH1A1 inh 3.2µM (no result: HPGD block, Lamin A splicing)
CC(=O)Nc1sc2c(c1C#N)CCCCC2	ALDH1A1 inh inconclusive, HttQ103 aggreg inconclusive
O=C(C[C@@H](c1ccccc1)N1CCCCC1)c1ccccc1	HPGD block inconclusive (no result: KDM4E inh, Lamin A splicing, HttQ103 aggreg)
C[C@H]1Cc2c(COc3ccccc3)nc3c(c2CO1)CN(C(=O)Cc1cccs1)CC3	Lamin A splicing inconclusive (no result: HttQ103 aggreg)
Cc1nnc(NC(=O)C2C3C=CC(O3)C2C(=O)O)s1 (stereo not given)	KDM4E inh inconclusive, ALDH1A1 inh 28µM
COc1cccc(/C=C2\SC(N)=NC2=O)c1OS(=O)(=O)c1ccccc1	none (no result: HPGD block, Lamin A splicing)
CC1(C)CC(=O)C(N=Nc2cc(S(=O)(=O)N3CCOCC3)ccc2Cl)=C(O)C1	ALDH1A1 inh 0.1µM (no result: HPGD block, Lamin A splicing)
O=C(CBr)N1CCc2ccccc2C(c2ccccc2)C1 (stereo not given)	none (no result: HPGD block, ALDH1A1 inh, Lamin A splicing)
CCN(C(=O)c1ccc2c(Cl)c3c(nc2c1)CCC3)c1cccc(C)c1	HPGD block 13µM, ALDH1A1 inh inconclusive, Lamin A splicing inconclusive (no result: HTT cytoprotect)
O=C(CCCOc1ccc(Cl)cc1)N1CCCCC1	HPGD block 1.6µM
O=C1N=C(N2CCOCC2)S/C1=C\c1ccc(OS(=O)(=O)c2ccccc2)cc1	KDM4E inh inconclusive, ALDH1A1 inh 28µM (no result: HPGD block, Lamin A splicing)
N#Cc1ccc(NC(=O)N2CCC(c3nc4c(nnn4Cc4cccc(Cl)c4)c(=O)[nH]3)CC2)cc1	HPGD block 14µM, Lamin A splicing inconclusive
O=C(N/N=C\c1ccc2c(c1)CCC2)c1ccccc1O	none (no result: KDM4E inh, Lamin A splicing, HttQ103 aggreg)
Cc1cc(C)c2c(=O)n(CC(=O)NCCCN3CCN(c4ccccc4F)CC3)sc2n1	HPGD block inconclusive, KDM4E inh 28µM, ALDH1A1 inh 3.5µM, HttQ103 aggreg inconclusive
CN=c1scc(-c2ccccc2F)n1/N=C/c1ccc(O)c(O)c1O	KDM4E inh 10µM, ALDH1A1 inh 5.6µM (no result: HPGD block)
Cc1ccc(C2=NN(CC(=O)NCCN(CC(C)C)CC(C)C)C(=O)CC2)cc1	none (no result: HTT cytoprotect, HPGD block, KDM4E inh, ALDH1A1 inh, HttQ103 aggreg)
COc1ccc2c([N+](=O)[O-])c(Cl)[nH]c2c1	KDM4E inh 16µM, ALDH1A1 inh inconclusive (no result: HPGD block)
O=C1c2cccc3cccc(c23)C(=O)N1c1nccs1	none
CC1CCCCN1C(=O)Nc1cccc(Cl)c1 (stereo not given)	HPGD block 22µM, ALDH1A1 inh 22µM
O=C(c1cnn2c(C(F)(F)F)cc(-c3ccccc3)nc12)N1CCCCC1c1cccnc1 (stereo not given)	KDM4E inh inconclusive, ALDH1A1 inh inconclusive, Lamin A splicing inconclusive (no result: HPGD block)
CC1=CC(C)(C)Nc2ccc(OS(=O)(=O)c3ccc(C)cc3)cc21	HPGD block inconclusive, ALDH1A1 inh 1.12µM, Lamin A splicing inconclusive, HttQ103 aggreg inconclusive
O=S(=O)(c1ccccc1F)N(Cc1ccco1)Cc1nnc(-c2ccccc2Br)o1	HPGD block 25µM, ALDH1A1 inh 14µM, Lamin A splicing inconclusive
CCn1c(SCC(=O)Nc2ccc3c(c2)OCCO3)nnc1-c1ccco1	ALDH1A1 inh inconclusive
O=C(NCc1ccc(Cl)cc1)c1ccccc1Oc1ccccc1	HPGD block 10µM, ALDH1A1 inh inconclusive, HttQ103 aggreg inconclusive
CCOC(=O)c1c(C)oc2c1c(C(c1cccnc1)N1CCCCC1)c(O)c1ccccc12 (stereo not given)	KDM4E inh inconclusive, ALDH1A1 inh inconclusive
Cc1ccccc1-c1ccc(Nc2ccc(N3CCOCC3)cc2)nn1	ALDH1A1 inh 8.9µM, Lamin A splicing inconclusive
CC(=O)Oc1ccc2c(c1)CCC1C2CC[C@]2(C)C(=O)CCC12 (stereo not given in full)	none (no result: Lamin A splicing, HttQ103 aggreg)
COc1ccc(C(=O)NCCSc2ccc(C)cc2)cc1	ALDH1A1 inh 10µM
O=C1CC(Sc2nnnn2-c2ccccc2)C(=O)N1c1cccc(Cl)c1 (stereo not given)	HPGD block 32µM, ALDH1A1 inh 0.79µM, HttQ103 aggreg 22µM
COc1ccccc1C(=O)C1CCCN(C(=O)c2cccc(-n3cccn3)c2)C1 (stereo not given)	HTT cytoprotect inconclusive (no result: HPGD block)
CCOC(=O)c1ccc(NC(=S)N2CCN(CCN=CC3=C(O)CC(C)(C)CC3=O)CC2)cc1	ALDH1A1 inh 0.5µM, Lamin A splicing inconclusive, HttQ103 aggreg inconclusive (no result: HPGD block)
CCCCC/C=C\CC(O)/C=C/c1cccc(CC(O)CCCCO)n1 (stereo not given)	none (no result: HttQ103 aggreg)
COc1cccc(N=CC2=C(O)CC(C)(C)CC2=O)c1	ALDH1A1 inh 8.9µM, HttQ103 aggreg inconclusive (no result: HTT cytoprotect)
